The panel holds about 79,000 compounds, 15% with a hit somewhere; the sample as a whole holds those more often. Values without a mark were called inactive. The source made the active and inactive calls. No stated cut-off is given here; in the data, active means growth inhibition above about 70%; inactive means the rest.

Test [1] is described as follows: NCI Yeast Anticancer Drug Screen. Data for the rad50 strain (AID 155).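 Further: 0% = growth of vehicle-only cultures of the same strain.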 Conditions: S. cerevisiae rad50 strain growth inhibition; at 50.0 µM; active compounds read high. The procedure, abridged: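 Growth of the mutant yeast was measured after compound exposure and referenced to vehicle-treated cultures.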
A short description of test [2]: NCI Yeast Anticancer Drug Screen. Data for the mec2-1 strain (AID 157). To be noted: S. cerevisiae mec2-1 strain, at 50.0 µM, active compounds read high. The procedure, abridged: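 Cells of the genetically defined mec2-1 yeast strain are incubated with test compound. Inhibition of growth is calculated against vehicle-treated controls.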
A short description of test [3]: NCI Yeast Anticancer Drug Screen. Data for the sgs1 mgt1 strain (AID 161).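 Further: 0% = growth of cultures given vehicle only.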 Conditions: S. cerevisiae sgs1 mgt1 strain, at 50.0 µM, active compounds read high. The procedure, abridged: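 Inhibition of yeast growth, normalised to vehicle-treated controls, is reported for a strain bearing genetic alterations in DNA damage repair.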
A short description of test [4]: NCI Yeast Anticancer Drug Screen. Data for the cln2 rad14 strain (AID 165).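 Further: 0% = growth equal to vehicle treated cultures.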 To be noted: S. cerevisiae cln2 rad14 strain, at 50.0 µM, active compounds read high. The procedure, abridged:
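The screen exposed genetically defined yeast (cln2 rad14) to test compounds and scored growth inhibition relative to vehicle-treated controls.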

A short description of test [5]: NCI Yeast Anticancer Drug Screen. Data for the bub3 strain (AID 167). To be noted: S. cerevisiae bub3 mutant strain, at 50.0 µM, active compounds read high. In a few lines: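 Whole-cell yeast assay. The mutant strain was incubated with compounds, and growth inhibition was determined by comparison with vehicle-treated cells.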
Test [6] in a line: NCI Yeast Anticancer Drug Screen. Data for the mlh1 rad18 strain (AID 175). Conditions: S. cerevisiae mlh1 rad18 strain growth inhibition; at 50.0 µM; active compounds read high. The procedure, abridged:
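Compound-treated yeast growth, normalised to vehicle controls. Strain bears defined DNA repair mutations.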

Consider `CC(=O)OC(C)C(=O)OCCOc1ccccc1` (stereo unspecified), for which the growth inhibition is 8.7% in test [1]; -12% in test [2]; 14.3% in test [3]; -36.6% in test [4]; -7.3% in test [5]; -4% in test [6].
As for `O=C1CN(c2ccccc2)C(=O)CN1CCN1CC(=O)N(c2ccccc2)CC1=O`, the growth inhibition in test [1] was -34%; in test [2], 14.8%; in test [3] it was -4.5%; in test [4], -2.3%; in test [5] it was -31.5%; in test [6], -8.6%.
On to `CN(Cc1cccc(Cl)c1)C(=O)Nc1ccccc1Cl`, for which the growth inhibition in test [1] is -1.25%; in test [2] it was 48.8%; in test [3], 47.5%; in test [4] it was -21%; in test [5], 34.6%; in test [6] it was 53.4%.
With `O=S(Nc1ccc(Cl)cc1)c1ccccc1` (stereo unspecified), the growth inhibition was 10% in test [1]; 10.9% in test [2]; 31.1% in test [3]; 4.1% in test [4]; 18.1% in test [5]; 2.3% in test [6].
Take `COC(=O)C1(OC(=O)Sc2ccccc2)CCN(C)CC1`: the growth inhibition in test [1] was -19.8%; in test [2] it was -5.95%; in test [3], -7.15%; in test [4], 15.4%; in test [5], -7.55%; in test [6], -25.1%.
As for `Cc1cc(OC(=O)c2ccccc2)c(C)c(C)c1OC(=O)c1ccccc1`, the growth inhibition in test [1] was 6.15%; in test [2], -7.95%; in test [3], 15.2%; in test [4], 9.2%; in test [5], 8.4%; in test [6] it was 21.1%.
For the compound `CCCCNC(N)=O`, the growth inhibition in test [1] is -21.1%; in test [2], -36.1%; in test [3], -21.9%; in test [4], -37.9%; in test [5], -2.2%; in test [6], -9.25%.
In the case of `O=C1c2ccccc2C(=O)C1(Cl)C(Cl)c1ccc([N+](=O)[O-])cc1` (stereo unspecified), the growth inhibition was 99.3% (active) in test [1]; 98.9% (active) in test [2]; 99.6% (active) in test [3]; 99.1% (active) in test [4]; 99.3% (active) in test [5]; 99.5% (active) in test [6].
As for `O=C1CCCc2[nH]c3ccc(Cl)cc3c21`, the growth inhibition in test [1] was -1.9%; in test [2], 0.3%; in test [3], -10.9%; in test [4] it was -21.9%; in test [5] it was -14.2%; in test [6], 12.9%.
On to `COc1c(C)c(C)c(OC)c(CC(=O)O)c1C`, for which the growth inhibition in test [1] is -3.05%; in test [2] it was -0.6%; in test [3], -3.7%; in test [4] it was -34.9%; in test [5], -17.7%; in test [6], 4.9%.
For the compound `Nc1cc(Cl)c(N(CCO)C2=NCCN2)c(Cl)c1`, the growth inhibition in test [1] was 3.8%; in test [2], -3.25%; in test [3], 3.05%; in test [4] it was -12.2%; in test [5], 1.3%; in test [6] it was -5.75%.
`O=C(O)c1cc(Br)c(O)cc1O`: the growth inhibition is -11.4% in test [1]; -17.6% in test [2]; -3.35% in test [3]; 9.35% in test [4]; -5.25% in test [5]; 7% in test [6].
Regarding `CC(C)C1CC[N-]CC1.CC(C)C1CC[N-]CC1.[Cl][Pt+2][Cl]`, the growth inhibition was 82.6% (active) in test [1]; 48% in test [2]; 86.3% (active) in test [3]; 18.9% in test [4]; 36.6% in test [5]; 75.4% (active) in test [6].
With `COc1ccc2nc(NCCNCCO)cc(NCCNCCO)c2c1`, the growth inhibition is -12.2% in test [1]; -3.25% in test [2]; 1.2% in test [3]; 4.65% in test [4]; -0.75% in test [5]; 11.3% in test [6].
Consider `O=S(=O)(O)c1cccc2c1oc1ccccc12`, for which the growth inhibition in test [1] is 8.85%; in test [2], -37.4%; in test [3], -3.75%; in test [4], 19%; in test [5], -10.1%; in test [6] it was -19%.
Turning to `CCOC(=O)Nc1ccc(C2SCCN2C(=O)NC)cc1` (stereo unspecified), the growth inhibition in test [1] is 8.35%; in test [2], -22.1%; in test [3] it was 18.4%; in test [4], 17.4%; in test [5], 5.85%; in test [6], 32.2%.
`COc1ccc(Cc2ccc(Cl)cc2)c(OC)c1`: the growth inhibition in test [1] was 3.3%; in test [2], 2.25%; in test [3], 19.8%; in test [4] it was 15.2%; in test [5], -12.2%; in test [6] it was -5.15%.
In the case of `CN=C(N)N/N=C(\c1ccccc1)c1ccc(Cl)cc1`, the growth inhibition in test [1] is 43.4%; in test [2] it was 11.6%; in test [3] it was 43.1%; in test [4], 3.55%; in test [5], 34.6%; in test [6], 72.9% (active).
For `Cc1cc(C)c(NC(=O)C(Br)C(Br)c2ccccc2)c(C)c1` (stereo unspecified), the growth inhibition in test [1] is 11.6%; in test [2], -5.6%; in test [3], 5.1%; in test [4], 23.8%; in test [5], 2.15%; in test [6], 21.4%.
As for `O=C(OC1CCC(c2ccccc2)C1)c1cc([N+](=O)[O-])cc([N+](=O)[O-])c1` (stereo unspecified), the growth inhibition was 35% in test [1]; 25.9% in test [2]; 29.4% in test [3]; -4.3% in test [4]; 44.3% in test [5]; 58.1% in test [6].
As to `C/C(=N\O)c1cccc[n+]1Cc1ccccc1`, the growth inhibition in test [1] is 12.2%; in test [2] it was 12.7%; in test [3], -15.8%; in test [4] it was -21.6%; in test [5], 17.8%; in test [6], -3.6%.
